Here are results for 29 compounds from PubChem BioAssay (NCATS).

Calls of active or inactive are those of the source. Calls follow the shape of the full dose curve.

The first experiment in a line: qHTS drug screen for cell cycle checkpoint inhibitors in PARPi-resistant BRCA-mutant ovarian cancer cell lines. (AID 1963452). The conditions noted are these: PEO1/OlaR viability, CellTiter-Glo luminescence, 96 h; stronger effect = lower value. Put shortly: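 PEO1, PEO4 and PEO1/OlaR ovarian cancer cells, 600 per well, exposed 96 h at 37C to a dilution series. Viability read by CellTiter-Glo luminescence, normalized to DMSO and empty wells; activity summarized as Z-AUC.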
Background: Quantitative high-throughput screening tests each substance at several concentrations.
For `COc1ccc(C(=O)C2CCN(CC(=O)N(Cc3nc4c(c(=O)[nH]3)COCC4)CC3CC3)CC2)cc1`, the Z-AUC is -0.974 (inactive).

With `COc1cc2ncnc(Nc3cccc(Cl)c3F)c2cc1OC(=O)N1CCN(C)C[C@H]1C`, the Z-AUC is -0.739 (inactive).

On to `Cc1cnc(Nc2ccc(F)cc2Cl)nc1-c1c[nH]c(C(=O)NC(CO)c2cccc(Cl)c2)c1` (stereo unspecified), for which the Z-AUC was -0.685 (inactive).

`CS(=O)(=O)c1ccc(-c2nnc(/C=C/c3nnc(-c4ccc(C#N)cc4)o3)n2-c2ccccc2Cl)nc1`: the Z-AUC was -0.316 (inactive).

With `C[C@H]1[C@H](O)O[C@@H]2O[C@@]3(C)CC[C@H]4[C@H](C)CC[C@@H]1[C@@]24OO3`, the Z-AUC was 1.05 (inactive).

Take `CCNCc1nc2c(N)nc3ccccc3c2n1CC(C)(C)O`: the Z-AUC is -0.12 (inactive).

For `CC(O)c1cc(C(=O)N[C@@H](C)Cn2ccc(-c3ccc(C#N)c(Cl)c3)n2)n[nH]1` (stereo partly specified), the Z-AUC is -0.266 (inactive).

On to `Cc1c(C(=O)N2CCOc3ccc(-c4ccc(N)nc4)cc3C2)ccc(S(C)(=O)=O)c1F`, for which the Z-AUC is 0.331 (inactive).

As for `Cn1cncc1C(N)(c1ccc(Cl)cc1)c1ccc2c(c1)c(-c1cccc(Cl)c1)cc(=O)n2C` (stereo unspecified), the Z-AUC was -1.06 (inactive).

As to `CN1CCN(C(=O)c2ccc3cc(CCNc4ncnc5ccc(C#N)cc45)ccc3c2)CC1`, the Z-AUC is -0.0214 (inactive).

With `CCNC(=O)Nc1ncc(-c2cc(-c3c(C)cc(OC)cc3C)nc(-c3cnccn3)n2)s1`, the Z-AUC is 0.457 (inactive).

With `O=C(/C=C/c1cccc(S(=O)(=O)Nc2ccccc2)c1)NO`, the Z-AUC was -0.934 (inactive).

Take `COc1ccc(Cl)c(Nc2nc3ccccc3nc2NS(=O)(=O)c2cccc(NC(=O)C(C)(C)N)c2)c1`: the Z-AUC is -0.00434 (inactive).

Take `CC[C@]1(O)CC2CN(CCc3c([nH]c4ccccc34)[C@@](C(=O)OC)(c3cc4c(cc3OC)N(C)[C@H]3[C@@](O)(C(=O)OC)[C@H](OC(C)=O)[C@]5(CC)C=CCN6CC[C@]43[C@@H]65)C2)C1` (stereo partly specified): the Z-AUC is -0.152 (inactive).

Consider `Cc1[nH]nc(C(F)(F)F)c1Cc1sc2c(c1C(=O)N1C[C@](C)(O)CO1)c(=O)n(C)c(=O)n2C(C)C`, for which the Z-AUC is 0.988 (inactive).

Turning to `CCOc1cc(C(=O)N2CCC(N3CCN(C)CC3)CC2)ccc1Nc1ncc2c(n1)N(C1CCCC1)c1ccccc1C(=O)N2C`, the Z-AUC was -1.32 (inactive).

Take `c1cc(Nc2cc(C3CC3)[nH]n2)nc(Nc2ccc3nc[nH]c3c2)n1`: the Z-AUC is -1.72 (inactive).

For the compound `C[C@H](Nc1ncnc2nc[nH]c12)c1cc2ccc(F)cc2nc1-c1ccccn1`, the Z-AUC is -0.541 (inactive).

Take `COCCN1CCN(Cc2ccc(-c3n[nH]c4c3C(=O)c3c(NC(=O)NN5CCOCC5)cccc3-4)cc2)CC1`: the Z-AUC is 0.43 (inactive).

Regarding `CS(=O)(=O)N1CCC(NC(=O)c2[nH]ncc2NC(=O)c2c(Cl)cccc2Cl)CC1`, the Z-AUC was -1.39 (inactive).

As for `Cc1nc([C@](C)(O)CO)sc1-c1cnc(N)c(O[C@H](C)c2cc(F)ccc2-n2nccn2)c1`, the Z-AUC was 1.59 (inactive).

As for `CC(C)[C@@H](CS(=O)(=O)C(C)C)N1C(=O)[C@@](C)(CC(=O)O)C[C@H](c2cccc(Cl)c2)[C@H]1c1ccc(Cl)cc1`, the Z-AUC is 1.18 (inactive).

For `COCCOc1ccc(N2CCN(CCn3ncc4c3nc(N)n3nc(-c5ccco5)nc43)CC2)cc1`, the Z-AUC is -0.648 (inactive).

Consider `Cc1ccc(S(=O)(=O)Cc2nc(-c3ccc(C(=O)NCc4cccnc4)cc3)oc2C)cc1`, for which the Z-AUC is -1.97 (inactive).

`O=C(/C=C\n1cnc(-c2cc(C(F)(F)F)cc(C(F)(F)F)c2)n1)N1CC(F)(F)C1`: the Z-AUC is -0.848 (inactive).

On to `CC[C@H](NC(=O)[C@H](CS(=O)(=O)CC1CC1)N[C@@H](c1ccc(F)cc1)C(F)(F)F)C(=O)C(=O)NC1CC1`, for which the Z-AUC was 0.263 (inactive).

As to `CCn1c(=O)c(-c2ccn[nH]2)cc2c(C)nc(N)nc21`, the Z-AUC was -0.643 (inactive).

Staying with this experiment, now noted: PEO1/OlaR viability, CellTiter-Glo luminescence, 96 h; measured here: PEO1 parental Z-AUC; stronger effect = lower value.
Turning to `COc1ccc(C(=O)C2CCN(CC(=O)N(Cc3nc4c(c(=O)[nH]3)COCC4)CC3CC3)CC2)cc1`, the Z-AUC was -0.643.

Consider `COc1cc2ncnc(Nc3cccc(Cl)c3F)c2cc1OC(=O)N1CCN(C)C[C@H]1C`, for which the Z-AUC was -1.08.

Take `Cc1cnc(Nc2ccc(F)cc2Cl)nc1-c1c[nH]c(C(=O)NC(CO)c2cccc(Cl)c2)c1` (stereo unspecified): the Z-AUC was -0.607.

On to `CS(=O)(=O)c1ccc(-c2nnc(/C=C/c3nnc(-c4ccc(C#N)cc4)o3)n2-c2ccccc2Cl)nc1`, for which the Z-AUC is 0.177.

As for `C[C@H]1[C@H](O)O[C@@H]2O[C@@]3(C)CC[C@H]4[C@H](C)CC[C@@H]1[C@@]24OO3`, the Z-AUC came out at 0.808.

Consider `CCNCc1nc2c(N)nc3ccccc3c2n1CC(C)(C)O`, for which the Z-AUC came out at 0.65.

As for `CC(O)c1cc(C(=O)N[C@@H](C)Cn2ccc(-c3ccc(C#N)c(Cl)c3)n2)n[nH]1` (stereo partly specified), the Z-AUC was -0.668.

In the case of `Cc1c(C(=O)N2CCOc3ccc(-c4ccc(N)nc4)cc3C2)ccc(S(C)(=O)=O)c1F`, the Z-AUC turned out to be 0.561.

`COc1ccc(N(C)c2nc(C)nc3ccccc23)cc1`: the Z-AUC is -2.78.

Take `Cn1cncc1C(N)(c1ccc(Cl)cc1)c1ccc2c(c1)c(-c1cccc(Cl)c1)cc(=O)n2C` (stereo unspecified): the Z-AUC was -0.892.

On to `CN1CCN(C(=O)c2ccc3cc(CCNc4ncnc5ccc(C#N)cc45)ccc3c2)CC1`, for which the Z-AUC is -0.289.

Regarding `CCNC(=O)Nc1ncc(-c2cc(-c3c(C)cc(OC)cc3C)nc(-c3cnccn3)n2)s1`, the Z-AUC came to 1.44.

For `O=C(/C=C/c1cccc(S(=O)(=O)Nc2ccccc2)c1)NO`, the Z-AUC was -1.03.

As to `COc1ccc(Cl)c(Nc2nc3ccccc3nc2NS(=O)(=O)c2cccc(NC(=O)C(C)(C)N)c2)c1`, the Z-AUC worked out at 0.542.

With `CC[C@]1(O)CC2CN(CCc3c([nH]c4ccccc34)[C@@](C(=O)OC)(c3cc4c(cc3OC)N(C)[C@H]3[C@@](O)(C(=O)OC)[C@H](OC(C)=O)[C@]5(CC)C=CCN6CC[C@]43[C@@H]65)C2)C1` (stereo partly specified), the Z-AUC was -1.01.

On to `Cc1[nH]nc(C(F)(F)F)c1Cc1sc2c(c1C(=O)N1C[C@](C)(O)CO1)c(=O)n(C)c(=O)n2C(C)C`, for which the Z-AUC amounted to 0.611.

On to `CCOc1cc(C(=O)N2CCC(N3CCN(C)CC3)CC2)ccc1Nc1ncc2c(n1)N(C1CCCC1)c1ccccc1C(=O)N2C`, for which the Z-AUC was 0.31.

Consider `c1cc(Nc2cc(C3CC3)[nH]n2)nc(Nc2ccc3nc[nH]c3c2)n1`, for which the Z-AUC is -2.08.

`C[C@H](Nc1ncnc2nc[nH]c12)c1cc2ccc(F)cc2nc1-c1ccccn1`: the Z-AUC is -0.257.

Consider `COCCN1CCN(Cc2ccc(-c3n[nH]c4c3C(=O)c3c(NC(=O)NN5CCOCC5)cccc3-4)cc2)CC1`, for which the Z-AUC worked out at 0.701.

Consider `CS(=O)(=O)N1CCC(NC(=O)c2[nH]ncc2NC(=O)c2c(Cl)cccc2Cl)CC1`, for which the Z-AUC is -1.73.

On to `Cc1nc([C@](C)(O)CO)sc1-c1cnc(N)c(O[C@H](C)c2cc(F)ccc2-n2nccn2)c1`, for which the Z-AUC turned out to be 0.437.

Regarding `CC(C)[C@@H](CS(=O)(=O)C(C)C)N1C(=O)[C@@](C)(CC(=O)O)C[C@H](c2cccc(Cl)c2)[C@H]1c1ccc(Cl)cc1`, the Z-AUC turned out to be 1.37.

`COCCOc1ccc(N2CCN(CCn3ncc4c3nc(N)n3nc(-c5ccco5)nc43)CC2)cc1`: the Z-AUC is -0.346.

As to `Cc1ccc(S(=O)(=O)Cc2nc(-c3ccc(C(=O)NCc4cccnc4)cc3)oc2C)cc1`, the Z-AUC was -3.12.

With `COc1cc2ncnc(Nc3ccc(F)c(Cl)c3)c2cc1NC(=O)/C=C/CN1CCCCC1`, the Z-AUC was -1.17.

As for `O=C(/C=C\n1cnc(-c2cc(C(F)(F)F)cc(C(F)(F)F)c2)n1)N1CC(F)(F)C1`, the Z-AUC is -1.85.

For the compound `CC[C@H](NC(=O)[C@H](CS(=O)(=O)CC1CC1)N[C@@H](c1ccc(F)cc1)C(F)(F)F)C(=O)C(=O)NC1CC1`, the Z-AUC stood at 1.63.

On to `CCn1c(=O)c(-c2ccn[nH]2)cc2c(C)nc(N)nc21`, for which the Z-AUC is -0.106.
